Test results: article PMC10726135, “HNF4α isoforms regulate the circadian balance between carbohydrate and lipid metabolism in the liver”
The full ranking holds about 18,000 sequences; the median of “log2 normalized intensity” is about 0.39, and the highest 2% start at about 6.6. The sample as a whole holds a higher share of the highest values than the screen did.

biological target: T1, HNF4alpha2 (COS-7 nuclear extract) (Homo sapiens, UniProt P41235 1-474); assay: protein-binding microarray; COS-7 nuclear extract on double-stranded Agilent 4x180k PBM; binding buffer, salt, pH and temperature not given in the material; high values mean tight binding; details: chain copies: 2; label: 3' end of strand 1 on the slide; dsDNA, one strand shown
T1 sequence: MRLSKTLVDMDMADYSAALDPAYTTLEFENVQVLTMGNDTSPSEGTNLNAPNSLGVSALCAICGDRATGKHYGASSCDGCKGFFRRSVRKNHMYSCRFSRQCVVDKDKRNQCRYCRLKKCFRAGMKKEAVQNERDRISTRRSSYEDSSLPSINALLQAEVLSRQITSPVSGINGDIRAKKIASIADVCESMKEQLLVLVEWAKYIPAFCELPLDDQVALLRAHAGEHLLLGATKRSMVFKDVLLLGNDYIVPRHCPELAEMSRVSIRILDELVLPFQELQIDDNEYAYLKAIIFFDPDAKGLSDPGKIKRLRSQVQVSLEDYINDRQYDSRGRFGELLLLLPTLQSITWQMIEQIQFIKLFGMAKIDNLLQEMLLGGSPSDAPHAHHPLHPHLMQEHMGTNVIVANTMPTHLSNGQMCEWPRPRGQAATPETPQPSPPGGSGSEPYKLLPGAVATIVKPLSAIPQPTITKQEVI
Procedure, shortened: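 Binding signal was defined as the normalized, background-corrected gProcessedSignal reported by Agilent software. It came from nuclear extracts of COS-7 cells transiently transfected with a human HNF4α isoform expression vector, applied to a custom Agilent SurePrint G3 4x180k array. That array held ~44,000 test sequences in quadruplicate as double-stranded ~60-nt oligonucleotides, and bound HNF4α was imaged at 2-µm resolution on an Agilent G2565CA scanner.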

Row | Sequence | binding signal [log2 normalized intensity]
1 | GCATGGAATGACTTTGGGGAAATGACCTTTGCCTAGGGAGATTAGAGTATCGGTCGA | 7.23
2 | TTTTAAAATAGATAAGTCCCTAAGAGGAATGCCTAGGGAGATTAGAGTATCGGTCGA | -0.74
3 | GATCCAAAAGACCCAGGTGTGTTGCAACTTGCCTAGGGAGATTAGAGTATCGGTCGA | 0.84
4 | TCTGCACAAAATACAAGTCGTAAAGACCTTGCCTAGGGAGATTAGAGTATCGGTCGA | 0.709
5 | TTGACCTTTATACCTGTACGTTACTCTGTAGCCTAGGGAGATTAGAGTATCGGTCGA | 3.65
6 | CTAGTTAAGTCACTGGGCTGATGACCTTTGGCCTAGGGAGATTAGAGTATCGGTCGA | 6.19
7 | TCTGAAGATAAATGCCTTAGCTGTGACCATGCCTAGGGAGATTAGAGTATCGGTCGA | 0.619
8 | GGGCCCAGGGTTCTCTGTGACCTTTGGAAGGCCTAGGGAGATTAGAGTATCGGTCGA | 8.2
9 | TACTTTGGACTGGGGACCTGGTCTGAGATAGCCTAGGGAGATTAGAGTATCGGTCGA | 1.75
10 | TGTGCAGCTTTGTGTAAAACTTCAAAGAAGGCCTAGGGAGATTAGAGTATCGGTCGA | -0.427
11 | AGAGCAGGAATTCTGATCTTTGACCTCTCCGCCTAGGGAGATTAGAGTATCGGTCGA | 7.34
12 | AGCAGTCTGAGTAGGAAAGACTTGCTCATTGCCTAGGGAGATTAGAGTATCGGTCGA | -0.18
13 | TTTTCCTTGGCTGTGCTGCCCTTTGCCCTTGCCTAGGGAGATTAGAGTATCGGTCGA | 7.6
14 | CTCTCGGGCCAGCTGTACAAATAAAGGATGGCCTAGGGAGATTAGAGTATCGGTCGA | -0.146
15 | CCATACCTCTTGCGTGTTATCTATGGAACAGCCTAGGGAGATTAGAGTATCGGTCGA | 1.5
16 | AGCAATGTTTCTTGTCCAGGGACTTTGAACGCCTAGGGAGATTAGAGTATCGGTCGA | 5.74
17 | GGACTTGGGACTTTCGAGTTAATGCTGGAGGCCTAGGGAGATTAGAGTATCGGTCGA | 2.54
18 | ATACCCATTCACATGACCTTTGTCCGTTCCGCCTAGGGAGATTAGAGTATCGGTCGA | 7.01
19 | AGCAGGCAGAGGTCAATGTCCACACCCCAGGCCTAGGGAGATTAGAGTATCGGTCGA | 4.6
20 | GTCTCTCAGGCACAGCTCGACCTTTGACCTGCCTAGGGAGATTAGAGTATCGGTCGA | 10.1
21 | TTCCAAAGGTCACCCGTATTCCTTAGCTTAGCCTAGGGAGATTAGAGTATCGGTCGA | 1.6
22 | CCTCCAGGGAGGGGAGAGGGGGTTAAAGGTGCCTAGGGAGATTAGAGTATCGGTCGA | 1.22

Row | Sequence | binding signal [log2 normalized intensity]
23 | ATGAACTTTGACCCACCTACATTGATATTCGCCTAGGGAGATTAGAGTATCGGTCGA | 4.81
24 | GAGAAGTTGCTCTTTACACCATTGCAAGGAGCCTAGGGAGATTAGAGTATCGGTCGA | -0.941
25 | AACACAGGTGACCTTTGCTCCGGTTCCCAAGCCTAGGGAGATTAGAGTATCGGTCGA | 6.26
26 | GGCCCATTTTCCCATGGTCTGTAGAAGGCGGCCTAGGGAGATTAGAGTATCGGTCGA | 0.306
27 | CCCCCAGTGGAATGTGCCCTTTGACCTCTCGCCTAGGGAGATTAGAGTATCGGTCGA | 9.72
28 | GAATGCAACCACACCAACATGGACTTTGTCGCCTAGGGAGATTAGAGTATCGGTCGA | 6.09
29 | TCTACACTGCTTACCCTGCAGTGTGACCTTGCCTAGGGAGATTAGAGTATCGGTCGA | 4.19
30 | AATTTTTTTTTCTTATCTCACTGGATGTGTGCCTAGGGAGATTAGAGTATCGGTCGA | 2.22
31 | CACCAGAAAAATGTACATGTGCAAAAGCACGCCTAGGGAGATTAGAGTATCGGTCGA | 0.628
32 | AAGAGTCAAAGGGCAAAGGAATAAAATAGCGCCTAGGGAGATTAGAGTATCGGTCGA | -0.272
33 | TTGGCAGATTAGATATATCTGTACTCAAACGCCTAGGGAGATTAGAGTATCGGTCGA | 1.27
34 | ATACTTTCAGCTAGCTGAGTGAGTAGGTTCGCCTAGGGAGATTAGAGTATCGGTCGA | 1.31
35 | CTGCAAAGAAGTCAAACTTTGGACCCACTGGCCTAGGGAGATTAGAGTATCGGTCGA | 5.97
36 | TCAGGACTCTAACTGGCTTTAAGAGGAATGGCCTAGGGAGATTAGAGTATCGGTCGA | -0.943
37 | GCTTATGCATGGGAGATCTTCAGTAAGAGGGCCTAGGGAGATTAGAGTATCGGTCGA | -0.283
38 | AGGGACTTTGATCTTCTTACCCCTTTGCTGGCCTAGGGAGATTAGAGTATCGGTCGA | 2.86
39 | AGGAATGAGACATGAATCCATCCCACCTCAGCCTAGGGAGATTAGAGTATCGGTCGA | -0.775
40 | GAGGGATTTTCAGTATACTGACTTATCAGGGCCTAGGGAGATTAGAGTATCGGTCGA | 0.535
41 | GTAACCTTTGCCCCCCAAGTTGAAGCCATCGCCTAGGGAGATTAGAGTATCGGTCGA | 5.16
42 | TTAGATCAGAGGTCTAATTCCCAAGGGTATGCCTAGGGAGATTAGAGTATCGGTCGA | -0.435
43 | TCTTTGCCCTCTTGGTATCAGCTTTGAGACGCCTAGGGAGATTAGAGTATCGGTCGA | 1.42
